Measurements from PubChem BioAssay (NCI).
The panel holds about 83,000 compounds, 20% with a hit somewhere; the sample as a whole holds those more often.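 Single-concentration screen, 48 h exposure, 96-well plates. Endpoint: percent growth. Below 10 = active.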 Unmarked numbers belong to inactive results. Active and inactive are the calls of the source.

Assays:
Test in all cases: NCI-60 one-dose screen, 48 h (100 = growth as untreated, 0 = no growth, -100 = all killed)
Conditions in all cases: 10 µM unless noted
[1] = test system: T-47D breast
[2] = test system: BT-549 breast
[3] = test system: MDA-MB-435 melanoma
[4] = test system: SW-620 colon
[5] = test system: MCF7 breast
[6] = test system: HCT-116 colon
[7] = test system: HCC-2998 colon
[8] = test system: KM12 colon

| Compound | growth [1] | growth [2] | growth [3] | growth [4] | growth [5] | growth [6] | growth [7] | growth [8] |
| --- | --- | --- | --- | --- | --- | --- | --- | --- |
| CC[C@@]12C=CCN3CC[C@]4(c5cc(NC(=O)COc6cc(OCC(=O)Nc7cc8c(cc7OC)N(C)[C@H]7[C@@](O)(C(=O)OC)[C@H](OC(C)=O)[C@]9(CC)C=CCN%10CC[C@]87[C@@H]%109)cc7oc(-c8ccccc8)cc(=O)c67)c(OC)cc5N(C)[C@@H]4[C@](O)(C(=O)OC)[C@H]1OC(C)=O)[C@H]32 | 77.3% | 61.4% | 42% | 20.3% | 26.1% | 0.866% (active) | -8.78% (active) | -39.3% (active) |
| COc1cc2ncnc(Nc3ccc(C(=O)/C=C/c4ccc(C(F)(F)F)cc4F)cc3)c2cc1OC | 131% | 93.6% | 84.2% | 110% | 64.6% | -62.7% (active) | 109% | 83.4% |
| FCc1nc2nc(Cl)c(Cl)nc2[nH]1 | 101% | 104% | 107% | 103% | 96.5% | 101% | 104% | 104% |
| Cc1ccc2[nH]c(=S)n(-c3ccc(S(=O)(=O)Nc4ccc(Cl)nn4)cc3)c(=O)c2c1 | 96.7% | 83.3% | 102% | 96.2% | 95% | 39.7% | 104% | 104% |
| COc1ccc(C(=O)c2cc3c(N)c(C(=O)Nc4cccc(OC)c4)sc3nc2C)cc1 | 62.6% | 45.6% | -14.3% (active) | 30.1% | 23.4% | 11.1% | 19.5% | 20.9% |
| COc1ccc(NC(=O)c2sc3nc(C)c(C(=O)c4ccc(OC)cc4)cc3c2N)cc1 | 59.6% | 49.1% | -26.2% (active) | 34.9% | 25.3% | 21.8% | 89.4% | 46.9% |
| CN1CCN(Cc2ccc(NC(=O)c3cncc(C#Cc4cnccc4C(F)(F)F)c3)cc2C(F)(F)F)CC1 | 92.2% | 91.8% | 54.7% | 62.8% | 49% | 29.1% | 65.7% | 20.8% |
| Cc1n[nH]c(C)c1-c1c(C)n[nH]c1C | 18.7% | 2.96% (active) | -35.9% (active) | -26.1% (active) | 10.3% | -44.1% (active) | 4.99% (active) | -19.3% (active) |
| Clc1ccc(N2N=C(c3cccc(Nc4ccncc4)c3)CC2c2ccc3c(c2)OCO3)cc1 (centres undefined) | 82.2% | 87.1% | -77.6% (active) | -78.6% (active) | -17.4% (active) | 18.4% | 1.72% (active) | 2.3% (active) |
| COc1ccc2c(/C=C3/C(=O)NC(=S)NC3C)cc(=O)oc2c1 (centres undefined) | 88% | 103% | 102% | 103% | 90.1% | 95.6% | 96% | 99.7% |
| C=C(C)[C@@H]1CC[C@]2(C(=O)O)CC[C@]3(C)[C@H](CC[C@@H]4[C@@]5(C)C[C@@H](CC#Cc6ccc(Br)cc6)C(=O)C(C)(C)[C@@H]5CC[C@]43C)[C@@H]12 | 48.3% | 69.8% | 42.4% | 42.1% | 49% | 39.4% | 61.4% | 40.3% |
| C=C(C)[C@H]1CC/C(C)=C/CC[C@]2(C)O[C@H]2CC/C(COC(=O)[C@@H](OC(C)=O)[C@H](NC(=O)c2ccccc2)c2ccccc2)=C\[C@@H]1O | 73.6% | 97.1% | 92.3% | 105% | 81.2% | 89.6% | 96.5% | 99.6% |
| Cc1cccc(C)c1-c1cc(Cc2ccc(Cl)cc2)c(=O)[nH]n1 | 86.4% | 86.1% | 119% | 104% | 97.2% | 96.9% | 86.4% | 103% |
| Cn1c(COC(=O)NCCc2ccccn2)nc2c(N3CCOCC3)nc(Cl)nc21 | -2.17% (active) | 2.36% (active) | -83.3% (active) | -86.2% (active) | -43.5% (active) | -69.8% (active) | 37.5% | 44.3% |
| CC(=O)OCC(=O)C1(O)C(C)CC2C3C=C(C)C4=Cc5c(cnn5-c5ccccc5)CC4(C)C3C(O)CC21C (centres undefined) | 40.4% | 21.5% | 33.7% | -30% (active) | 12.8% | 3.77% (active) | 13.5% | -28.7% (active) |
| CC(=O)CCSc1ccc(OC(C)=O)cc1 | 91.9% | 96.5% | 104% | 105% | 102% | 97% | 89.7% | 99.9% |
| CC(=O)N1c2ccccc2NC2=C(C(=O)N(Cc3ccccc3)C2(C)C)C1c1ccco1 (centres undefined) | 35.1% | 47.6% | -56.2% (active) | 21.7% | 15.3% | 7.52% (active) | 3.73% (active) | 14.8% |
| CN(C)C(=O)OCc1nc2c(N3CCOCC3)nc(-c3ccccc3)nc2n1C | -50.3% (active) | -31.1% (active) | -89.1% (active) | -77.7% (active) | -60% (active) | -56.6% (active) | -78.3% (active) | -65.6% (active) |
| CC(C)Cc1ccc(C(C)C(=O)NCc2c[nH]c3ccc(Cl)cc23)cc1 (centres undefined) | 69.8% | 88.8% | 66.6% | 90.9% | 89.5% | 85.9% | 103% | 83.5% |
| O=C(CN1CCOCC1)Nc1ccc2ncnc(Nc3ccc(OCc4cccc(F)c4)c(Cl)c3)c2c1 | 18.5% | 70.8% | 72.1% | 109% | 54.7% | 64.5% | 88.6% | 83.2% |
| COc1ccc(C(=O)c2cc3c(N)c(C(=O)Nc4ccc(Cl)cc4)sc3nc2C)cc1 | 66.4% | 79.5% | 57.2% | 64.3% | 61.8% | 54.6% | 91.6% | 70.2% |
| Cc1c(C(=O)NO)sc2ncnc(Nc3ccc(NC(=S)Nc4ccccc4)cc3)c12 | 113% | 106% | 101% | 105% | 95.3% | 105% | 99.9% | 102% |
| CC1CCN(C(=O)OCc2nc3nc(Cl)nc(N4CCOCC4)c3[nH]2)CC1 | -61.6% (active) | -66% (active) | -76.5% (active) | -55.6% (active) | -18.9% (active) | -74.1% (active) | 2.05% (active) | 9.43% (active) |
| Cc1cc2cc3cc(C)c(N)cc3[n+](C)c2cc1N | 8.77% (active) | 9.11% (active) | 9.46% (active) | 9.45% (active) | 8.32% (active) | 3.49% (active) | 9.7% (active) | 5.06% (active) |
| CC(=O)[C@@H]1CC[C@]2(C(N)=O)CC[C@]3(C)[C@H](CC[C@@H]4[C@@]5(C)CCC(=O)C(C)(C)[C@@H]5CC[C@]43C)[C@@H]12 | 80.2% | 93.3% | 99.9% | 110% | 89.9% | 90.4% | 107% | 100% |
| O=C1CCC(NC(=S)Nc2ccccc2)N1 (centres undefined) | 103% | 114% | 109% | 107% | 97.3% | 97.6% | 98.7% | 98% |
| O=S(=O)(NCCNc1nccc(-c2c(-c3ccc(F)c(O)c3)nc3occn23)n1)c1ccccc1 | 71.9% | 80.8% | 28.1% | 63.5% | 36.5% | 22.6% | 62.1% | 52.6% |
| CN1CCN(C(=O)OCc2nc3c(N4CCOCC4)nc(-c4ccccc4)nc3n2C)CC1 | -40.7% (active) | -71.1% (active) | -84.1% (active) | -46.4% (active) | -64.3% (active) | -71.6% (active) | -75.4% (active) | -61.6% (active) |
